Experiment [1] is described as follows: CCTE_Shafer_MEA_acute_cross_correlation_area: CCTE's Neural Acute Assay for Area of Cross Correlation, Shafer Lab (AID 2284024).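 Further: area under pooled inter-electrode spike cross-correlation near zero lag as percent change from own baseline; curves fitted for loss of cross-correlation area so actives lower synchrony.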 In outline: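 Percent change in well-wide cross-correlation area (window around zero lag) between 40 min baseline and 40 min post-compound recordings, 37 C; rat cortical cultures on MEA at DIV 13 or 15, dosed 0.03-40 uM, wells needing >/= 10 active electrodes.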

Experiment [2] in a line: CCTE_Shafer_MEA_acute_cross_correlation_HWHM: CCTE's Neural Acute Assay for Cross Correlation at Half Width at Half Maximum, Shafer Lab (AID 2284026).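 Further: spontaneous network firing of rat primary cortical neurons on multiwell microelectrode arrays; percent change per well from pre-dose baseline in spike cross-correlogram half width; hits are a decrease in cross-correlogram half width relative to DMSO.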 In outline:
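Per-well percent change in cross-correlogram half width at half maximum, derived from 40-min recordings before and after compound (0.03-40 uM) at 37 C. Cultures were rat cortical neurons, DIV 13 or 15, with adaptive spike detection at 8x rms.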

Experiment [3] can be described thus: CCTE_Shafer_MEA_acute_synchrony_index: CCTE's Neural Acute Assay for Synchrony, Shafer Lab (AID 2284027).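 Further: network synchrony index of spontaneous spiking in primary rat cortical neurons on MEAs; fitted for loss of signal so actives lower synchrony relative to DMSO.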 In outline:
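Primary rat cortical neurons on 48-well MEAs, dosed at 0.03–40 uM on DIV 13 or 15. Spikes are recorded for 40 min at 37C before and after exposure, and synchrony index (0–1) is expressed as percent change from baseline per well.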

In experiment [4] the target is Estrogen receptor (Homo sapiens) (UniProt P03372). Briefly: CCTE_Deisenroth_AIME_96WELL_LUC_Inactive: CCTE's 96-well Estrogen Receptor Transactivation Assay without AIME metabolic competence (ERTA luciferase; metabolism negative), Deisenroth Lab (AID 2284025; active means hit-call score of the fitted dose curve at least 0.9, where 1 is the maximum). Summed up: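 VM7Luc4E2 breast cells, luciferase read 24 h after dosing with medium pre-incubated 2 h on alginate-water lids (metabolism negative). 10-point series 0.002–200 uM, single technical replicate, n≥4; fit relative to 17beta-estradiol.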

Experiment [5] in a line: CCTE_Deisenroth_AIME_96WELL_CTox_Active: Cytotoxicity Assessment (CTOX) in CCTE's 96-well Estrogen Receptor Transactivation Assay with AIME metabolic competence (metabolism positive), Deisenroth Lab (AID 2284028; active means hit-call score of the fitted dose curve at least 0.9, where 1 is the maximum). In outline: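 Chemicals (0.002–200 uM) were first incubated 2 h with alginate-immobilized phenobarbital/beta-naphthoflavone-induced male rat liver S9; conditioned medium then went onto VM7Luc4E2 cells for 24 h, with viability read by protease-substrate fluorescence, fitted bidirectionally.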

The nature of experiment [6]: CCTE_Deisenroth_AIME_96WELL_CTox_Inactive: Cytotoxicity Assessment (CTOX) in CCTE's 96-well Estrogen Receptor Transactivation Assay without AIME metabolic competence (metabolism negative), Deisenroth Lab (AID 2284029; active means hit-call score of the fitted dose curve at least 0.9, where 1 is the maximum). Summed up:
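Chemicals (0.002 - 200 uM, 10 points) incubated 2 h with alginate-water microspheres (no S9), then medium moved onto VM7Luc4E2 cells for 24 h. Viability by protease-substrate cleavage to fluorescent probe; bidirectional fitting.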

In experiment [7] the target is Estrogen receptor (Homo sapiens) (UniProt P03372). Briefly: CCTE_Deisenroth_AIME_384WELL_LUC_Active: CCTE's 384-well Estrogen Receptor Transactivation Assay with AIME metabolic competence (ERTA luciferase; metabolism positive), Deisenroth Lab (AID 2284030; active means hit-call score of the fitted dose curve at least 0.9, where 1 is the maximum). Summed up:
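VM7Luc4E2 breast cells were given, for 24 hours, medium pre-incubated for 2 hours with parent chemical (0.002-200 uM, 10 concentrations) and alginate-encapsulated phenobarbital/beta-naphthoflavone-induced rat hepatic S9. Luciferase gain of signal was fitted against 17beta-estradiol; n=4 or more.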

Experiment [8] in a line: CCTE_Shafer_MEA_dev_firing_rate_mean: CCTE's Neural Network Formation Assay for Mean Firing Rate, Shafer Lab (AID 2284031). Summed up: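 Primary rat cortical neurons on 48-well MEA plates, exposed from plating day 0 with dosing renewed on DIV 5 and 9. Mean well firing rate over active electrodes, recorded days 5, 7, 9, 12, summarised as trapezoidal AUC.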
Experiment [9] is described as follows: CCTE_Shafer_MEA_dev_per_burst_spike_percent: CCTE's Neural Network Formation Assay for Percent of Spikes in a Burst, Shafer Lab (AID 2284032). In outline:
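Rat primary cortical neurons on 16-electrode MEA wells, dosed from plating day 0 for 12 days with renewal on DIV 5 and 9; spikes-in-bursts percentage averaged over bursting electrodes, collapsed as AUC across days 5, 7, 9, 12; loss direction versus DMSO.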

The nature of experiment [10]: CCTE_Deisenroth_AIME_384WELL_CTox_Active: Cytotoxicity Assessment (CTOX) in CCTE's 384-well Estrogen Receptor Transactivation Assay with AIME metabolic competence (metabolism positive), Deisenroth Lab (AID 2284037; active means hit-call score of the fitted dose curve at least 0.9, where 1 is the maximum;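 further: activity means signal loss indicating cell death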). In outline:
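Chemicals pre-incubated 2 hours with alginate-immobilised phenobarbital/beta-naphthoflavone-induced male Sprague Dawley rat liver S9, then conditioned medium applied 24 hour to VM7Luc4E2 cells. Viability by fluorogenic protease substrate; 10-point series 0.002 - 200 uM.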

For experiment [11], the target named is Estrogen receptor (Homo sapiens) (UniProt P03372). The experiment in a line: CCTE_Deisenroth_AIME_384WELL_LUC_Inactive: CCTE's 384-well Estrogen Receptor Transactivation Assay without AIME metabolic competence (ERTA luciferase; metabolism negative), Deisenroth Lab (AID 2284038; active means hit-call score of the fitted dose curve at least 0.9, where 1 is the maximum;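 further: VM7Luc4E2 breast cells given medium preincubated 2 h with S9-free microspheres; hits raise estrogen receptor luciferase signal so potencies reflect agonists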). Summed up: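 Metabolism-negative mode: chemicals (10-point, 0.002–200 uM) held 2 h with alginate-water microspheres, then conditioned medium applied to VM7Luc4E2 cells for 24 h. Luciferase induction referenced to 17beta-estradiol.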

Experiment [12] in a line: CCTE_Shafer_MEA_dev_active_electrodes_number: CCTE's Neural Network Formation Assay for Number of Active Electrodes, Shafer Lab (AID 2284040; active means hit-call score of the fitted dose curve at least 0.9, where 1 is the maximum). Summed up: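 Primary rat cortical neurons on 16-electrode MEA wells, exposed from day 0 through day 12 with compound renewed at DIV 5 and 9 feeds. Active electrodes (mean firing ≥5 spikes/min) counted at DIV 5, 7, 9, 12; trapezoidal AUC across days, loss-of-signal versus DMSO.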

Experiment [13] has as its target Estrogen receptor (Homo sapiens) (UniProt P03372). The experiment in a line: CCTE_Deisenroth_AIME_384WELL_LUC_Shift: CCTE's 384-well Estrogen Receptor Transactivation Assay with AIME metabolic competence data shift (ERTA luciferase; difference in metabolism positive and negative), Deisenroth Lab (AID 2284041).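 Further: shift is response with S9 minus without S9 so positive means metabolism raised ER signal.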 In outline:
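Chemicals (0.002–200 uM, 10 points) pre-incubated 2 h with alginate-encapsulated induced male Sprague Dawley rat liver S9 or S9-free, then medium applied 24 h to VM7Luc4E2 cells; luciferase. Endpoint is per-concentration difference, S9-positive minus negative.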

Experiment [14] in a line: CCTE_Shafer_MEA_dev_burst_rate: CCTE's Neural Network Formation Assay for Burst Rate, Shafer Lab (AID 2284042). In outline:
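Developmental network assay measuring how 12-day exposure of rat cortical neuron cultures alters bursting on extracellular MEA recordings. Values are AUC of well-mean burst rate across four recording days, relative to DMSO vehicle.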

Experiment [15] can be described thus: CCTE_Shafer_MEA_dev_per_burst_interspike_interval: CCTE's Neural Network Formation Assay for Burst Interspike Interval, Shafer Lab (AID 2284044).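 Further: mean spike spacing inside bursts as AUC over recordings on days 5 7 9 12.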 Summed up:
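Mean interspike interval within single-electrode bursts, averaged over bursting electrodes, from rat cortical cultures on MEA plates recorded on days 5, 7, 9 and 12. Continuous compound exposure from plating; trapezoidal AUC fitted downward relative to DMSO.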

Experiment [16] is described as follows: CCTE_Shafer_MEA_dev_burst_duration_mean: CCTE's Neural Network Formation Assay for Mean Burst Duration, Shafer Lab (AID 2284045). In outline: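 Primary rat cortical neurons on 48-well 16-electrode MEA plates, exposed from day 0 with renewal at DIV 5 and 9; spontaneous activity recorded on days 5, 7, 9, 12. Well-mean burst duration across bursting electrodes, collapsed as trapezoidal AUC; DMSO baseline.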

Experiment [17] is described as follows: CCTE_Shafer_MEA_dev_interburst_interval_mean: CCTE's Neural Network Formation Assay for Mean Interburst Interval, Shafer Lab (AID 2284046).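 Further: well-mean interburst interval of bursting electrodes as AUC over four recording days; curve fitted for decrease in interburst interval relative to DMSO.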 Summed up: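 Network formation assay in primary rat cortical cultures, exposed from DIV 0 to 12. Mean interburst interval per well, integrated as AUC over four recordings.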
Experiment [18] is described as follows: CCTE_Shafer_MEA_dev_inter_network_spike_interval_mean: CCTE's Neural Network Formation Assay for Mean Inter-network Spike Interval, Shafer Lab (AID 2284047). In outline:
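Compound was given at plating to primary rat cortical neurons and renewed with full medium changes on DIV 5 and 9. Extracellular activity was recorded on days 5, 7, 9, 12; AUC values were fitted for loss relative to DMSO control.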

A short description of experiment [19]: CCTE_Deisenroth_AIME_384WELL_CTox_Inactive: Cytotoxicity Assessment (CTOX) in CCTE's 384-well Estrogen Receptor Transactivation Assay without AIME metabolic competence (metabolism negative), Deisenroth Lab (AID 2284039; active means hit-call score of the fitted dose curve at least 0.9, where 1 is the maximum;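 further: cell viability via live-cell protease substrate cleaved to fluorescent probe; cells exposed 24 h to medium preincubated 2 h with alginate-water beads without S9; loss of fluorescence signal means loss of viability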). Summed up: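 Fluorescence from a live-cell protease substrate, read after 24 h in VM7Luc4E2 cells, indicated viability. Test medium came from a 2 h AIME step without hepatic S9 (alginate-water microspheres); concentrations spanned 0.002 - 200 uM, single technical replicate per run.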

Experiment [20] in a line: CCTE_Shafer_MEA_dev_bursting_electrodes_number: CCTE's Neural Network Formation Assay for Number of Bursting Electrodes, Shafer Lab (AID 2284043; active means hit-call score of the fitted dose curve at least 0.9, where 1 is the maximum). In outline:
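Primary rat cortical neurons plated on 16-electrode MEA wells, exposed from day 0 with compound renewed at DIV 5 and 9. Electrodes bursting ≥1 burst per 2 min counted on days 5, 7, 9 and 12; trapezoidal AUC across days, fitted for loss versus DMSO.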

Results filed as inconclusive are left out. Calls of active or inactive are those of the source. How the source made its calls, unless noted: active means hit-call score of the fitted dose curve at least 0.9, where 1 is the maximum; inactive means score below 0.9. Peptide text beside a SMILES is read from it.

Sequence of Estrogen receptor (Homo sapiens) (P03372 whole entry, looked up): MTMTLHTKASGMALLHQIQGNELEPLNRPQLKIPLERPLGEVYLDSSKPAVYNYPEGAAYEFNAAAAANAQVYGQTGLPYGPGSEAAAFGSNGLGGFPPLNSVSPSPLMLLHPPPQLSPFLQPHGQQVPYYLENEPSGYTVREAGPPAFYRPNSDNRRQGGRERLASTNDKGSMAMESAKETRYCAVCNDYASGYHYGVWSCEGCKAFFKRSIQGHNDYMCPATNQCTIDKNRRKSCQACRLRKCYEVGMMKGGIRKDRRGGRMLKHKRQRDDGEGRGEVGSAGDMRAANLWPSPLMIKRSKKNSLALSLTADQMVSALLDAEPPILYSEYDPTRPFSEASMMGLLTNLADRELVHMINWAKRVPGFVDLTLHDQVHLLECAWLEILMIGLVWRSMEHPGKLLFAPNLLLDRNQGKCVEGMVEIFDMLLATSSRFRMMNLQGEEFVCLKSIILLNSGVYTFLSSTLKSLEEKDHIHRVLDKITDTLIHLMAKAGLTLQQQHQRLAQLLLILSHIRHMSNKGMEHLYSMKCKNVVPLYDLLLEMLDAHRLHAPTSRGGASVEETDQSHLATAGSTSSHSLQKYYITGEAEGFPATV

In general, AC50 refers to the midpoint of the concentration-response curve, whichever way the signal moves. Consider `Nc1cccc(N)n1`, for which the result in [1] and in [2] was inactive. Also, in experiment [3], the AC50 was 0.003 µM (active).

With `Oc1ccc(/C=C/c2cc(O)cc(O)c2)cc1`, the values for the AC50 in experiment [4], in experiment [5] and in experiment [6] were 15.2 µM (active), 70.2 µM (active) and 40.5 µM (active), respectively.

For `COC(=O)[C@H](Cc1ccccc1)NC(=O)[C@@H](N)CC(=O)O` (H-Asp-Phe-OMe), the result in [1], in experiment [2], in experiment [3], in experiment [7], in experiment [8] and in experiment [9] was inactive. In addition, the outcome in [10], in experiment [11], in experiment [12], in [13], in experiment [14] and in [15] was inactive. The molecule was classed as inactive in [16], in [17] and in experiment [18].

`C1CNCCN1`: the call in experiment [1], in experiment [2] and in experiment [3] was inactive.

As to `O=C(O)CCC(=O)O`, the outcome in [7], in [10], in experiment [11], in [19] and in [13] was inactive.

Turning to `COc1ccc(C(=O)c2ccccc2)c(O)c1`, the AC50 in experiment [4] was 18.5 µM (active). The result in [5] was inactive.

Take `CC/C=C\CCOC(=O)c1ccccc1O`: the outcome in experiment [1], in experiment [2] and in [3] was inactive.

Consider `COc1ccc(-c2coc3cc(O)cc(O)c3c2=O)cc1`, for which the AC50 in experiment [4] was 0.971 µM (active); in [5] it was 75.9 µM (active); in experiment [6], 156 µM (active).

In the case of `Cc1c(C(=O)c2c[nH]n(C)c2=O)ccc(S(C)(=O)=O)c1C1=NOCC1`, the molecule was called inactive in experiment [1], in experiment [2], in [3], in [8], in [9] and in [12]. Also, the call in experiment [14], in experiment [20], in experiment [15], in experiment [16], in experiment [17] and in experiment [18] was inactive.

Consider `C[Si](C)(C)N[Si](C)(C)C`, for which the molecule was classed as inactive in experiment [7], in [10], in experiment [11], in experiment [19] and in experiment [13].

Take `CC(C)C(=O)OCCc1ccccc1`: the molecule was classed as inactive in [1], in experiment [2] and in [3].

As for `Nc1nc(N)nc(-c2ccccc2)n1`, the call in [1], in [2] and in [3] was inactive.

`O=c1c(O)c(-c2ccc(O)cc2O)oc2cc(O)cc(O)c12`: the AC50 in experiment [7] was 133 µM (active); in experiment [10], 100 µM (active); in experiment [11], 109 µM (active); in experiment [19], 146 µM (active). Further, the result in experiment [13] was inactive.

In the case of `CC1(C)CC(O)CC(C)(C)N1[O]`, the molecule was called inactive in [1], in experiment [2] and in experiment [3].

For `CCC1COC(=O)O1` (stereo not drawn), the molecule was called inactive in experiment [7], in [10], in experiment [11], in [19] and in experiment [13].

Regarding `CCCCCCCCCCCCCCCCCCOS(=O)(=O)O`, the molecule was called inactive in experiment [7], in [10], in [11], in experiment [19] and in experiment [13].

For `N#Cc1ccc(C(c2ccc(C#N)cc2)n2cncn2)cc1`, the outcome in experiment [7], in experiment [10], in experiment [11], in experiment [19] and in experiment [13] was inactive.

These data come from PubChem BioAssay (EPA / NIEHS).
